Shown are actives, neighbours in structure and some others; about 3.1% of the full set was active somewhere.
Rtt109 Vps75 = inhibitors of C. albicans Rtt109/Vps75 HAT, primary screen, biochemical, ThioGlo CoA-SH fluorescence, plate reader; Histone acetyltransferase RTT109 (Candida albicans (strain SC5314 / ATCC MYA-2876)), …; purified Rtt109/Vps75, 4 h; inhibition, % at 34.9 µM; 0.16% of 330,000 active;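 active = inhibition of at least 50% in every replicate; inconclusive = best replicate reaches 50% inhibition but some replicates fall short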
Target sequence (Q5AAJ8 whole entry, looked up): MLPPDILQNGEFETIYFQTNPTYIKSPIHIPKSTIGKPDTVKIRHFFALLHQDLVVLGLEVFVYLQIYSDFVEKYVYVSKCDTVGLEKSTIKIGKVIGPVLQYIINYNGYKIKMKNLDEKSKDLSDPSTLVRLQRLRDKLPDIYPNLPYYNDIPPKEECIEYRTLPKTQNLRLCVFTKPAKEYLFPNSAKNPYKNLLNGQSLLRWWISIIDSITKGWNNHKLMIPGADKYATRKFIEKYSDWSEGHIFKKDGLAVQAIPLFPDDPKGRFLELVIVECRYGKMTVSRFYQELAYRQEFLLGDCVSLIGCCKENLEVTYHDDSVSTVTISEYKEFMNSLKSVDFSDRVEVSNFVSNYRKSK
MITF TRPM1 HTS = activators of MITF-driven TRPM1 promoter reporter, primary screen, cell-based, SK-MEL-5, luciferase, single point; SK-MEL-5 TRPM1-promoter luciferase, 24 h; % of positive control, neutral wells = 0; activation, % at 12.5 µM; 0.75% of 300,000 active;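 active = mean activation of at least 80% with every replicate also reaching 80%; inconclusive = mean reaches 80% but some replicate falls short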
Wnt act = Wnt/beta-catenin pathway activators, primary screen, cell-based, plate reader, single point; Wnt/beta-catenin reporter cell assay, activator; activation, % at 9.35 µM; 1.2% of 300,000 active; in the data active = activation above about 30%, passing the limit was not always enough; inconclusive = no clear call, values can overlap the other calls
C2C12 statin = suppressors of statin myotoxicity in C2C12 myotubes, primary screen, cell-based, single point, plate reader | C2C12 myotubes + simvastatin, ATP luminescence, 48 h; scaled: DMSO 0, geranylgeraniol control 100 | 0.78% of 330,000 active | rescue of ATP level, % at 7.49 µM;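 active = mean ATP rescue above about 67%, or every replicate alone reaching that limit, limit read from the data, passing the limit was not always enough; inconclusive = no clear call, values can overlap the other calls; inactive = mean under the limit and some replicate under it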;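 note: myotubes were challenged with 10 µM simvastatin during compound exposure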
esBAF inh = Bmi1 luciferase reporter increase in mESCs, primary screen, esBAF inhibitor project, mouse ES cells, Bmi1 luciferase knock-in, single point | reporter increase, % at 12.5 µM | 24 h; 100% = twice the neutral-well signal | 2% of 350,000 active | AID 602393, 2012; in the data active = activation above about 40%; inconclusive = no clear call, values can overlap the other calls;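 note: a rise in the Bmi1 reporter signal indicates esBAF inhibition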
Of the large screens only hits and unclear results are named; the others gave an inactive call.

Cn1c(=O)c2c(nc(Oc3ccccc3)n2C)n(C)c1=O	C2C12 statin 142
Nc1nc(CSC(=S)N2CCOCC2)nc(Nc2ccc(F)cc2)n1	esBAF inh 66
Cc1ccc(S(=O)(=O)Nc2ccc3nc(C)sc3c2)cc1	none (no result: Wnt act, C2C12 statin, esBAF inh)
CCN(CC)C(=O)c1cc2c(=O)n3ccccc3nc2s1	esBAF inh 42.1
CSc1ncnc2[nH]ncc12	none
O=C(Nc1nccs1)c1ccc(COc2ccc(Cl)cc2)o1	none (no result: Wnt act, C2C12 statin, esBAF inh)
O=C(C[C@H]1CC[C@@H]2[C@H](COC[C@H](O)CN2C(=O)c2cccnc2)O1)NCc1ccccc1	none (no result: Rtt109 Vps75, MITF TRPM1 HTS, Wnt act)
Cc1cccn2cc(-c3c[nH]c4ccccc34)nc12	esBAF inh 81.3
C=CS(=O)(=O)c1c2cc(OC)ccc2nc2ccc(OC)cc12	Wnt act 458 (no result: MITF TRPM1 HTS, C2C12 statin, esBAF inh)
COc1cccc(C=C2Cc3ccccc3C2=O)c1	none (no result: Rtt109 Vps75, MITF TRPM1 HTS, C2C12 statin, esBAF inh)
COc1ccc(C(=O)NCC(=O)N=Nc2c(O)n(Cc3ccccc3)c3ccccc23)cc1OC	none (no result: Rtt109 Vps75, C2C12 statin, esBAF inh)
Cc1ccc(C)c(/C=N/n2cc(-c3ccccc3)[nH]c2=S)c1	none (no result: C2C12 statin, esBAF inh)
COc1ccc(CCNS(=O)(=O)c2cccs2)cc1	C2C12 statin 128 (no result: Wnt act)
O=C(C[C@H]1C[C@@H]2c3cc(NC(=O)C4CCC4)ccc3O[C@@H]2[C@H](CO)O1)NCC1CC1	none (no result: Rtt109 Vps75, MITF TRPM1 HTS, Wnt act)
COC(=O)c1cccc(CN2C(=O)C(C)Sc3cc(Cl)ccc32)c1 (stereo not given)	esBAF inh 45 (no result: Rtt109 Vps75, MITF TRPM1 HTS)
COc1ccc(NC(=O)N(C)C[C@@H]2Oc3ccc(NC(=O)CCCCCC(=O)Nc4ccccc4N)cc3CC(=O)N([C@H](C)CO)C[C@@H]2C)cc1	none (no result: Rtt109 Vps75, MITF TRPM1 HTS, Wnt act)
Cc1ccc(C(=O)Nc2ccc3nc(C)sc3c2)s1	esBAF inh 58 (no result: Wnt act)
O=c1c2cc(-c3ccccc3)sc2ncn1-n1cccc1	MITF TRPM1 HTS 85, esBAF inh 72
O=C(N/N=C/c1cccc(F)c1)c1c(O)c2ccccc2[nH]c1=O	none (no result: C2C12 statin, esBAF inh)
COc1ccc(NC(=O)N(C)C[C@@H]2Oc3c(NC(=O)c4cc(C)nn4C)cccc3C(=O)N([C@@H](C)CO)C[C@H]2C)cc1	none (no result: Rtt109 Vps75, MITF TRPM1 HTS, Wnt act)
COCCn1nnnc1CN(CCc1ccccc1)Cc1cc2cc(OC)ccc2[nH]c1=O	none (no result: Wnt act)
COc1ccc(NC(=O)N[C@@H]2CC[C@@H](CCNC(=O)c3cc(Cl)cc(Cl)c3)O[C@@H]2CO)cc1	none (no result: Rtt109 Vps75, MITF TRPM1 HTS, Wnt act)
COc1cccc(CNC(=O)C2Cc3ccccc3CN2C(C)=O)c1 (stereo not given)	none
CSc1ccccc1NC(=O)c1noc2c1CCC2	esBAF inh 48 (no result: C2C12 statin)
CC(C)NC(=O)Nc1ccc2c(c1)C(=O)N([C@@H](C)CO)C[C@H](C)[C@H](CN(C)S(C)(=O)=O)O2	none (no result: Rtt109 Vps75, MITF TRPM1 HTS, Wnt act)
CC(C)Cc1cc(C(=O)Nc2cccc(O)c2)no1	none
O=C(Nc1nnc(-c2cccs2)o1)c1ccco1	C2C12 statin 69
C[C@@H]1CN([C@H](C)CO)C(=O)c2cc(NC(=O)Cn3cnnn3)ccc2O[C@H]1CN(C)S(=O)(=O)c1ccc(Cl)cc1	none (no result: Rtt109 Vps75, MITF TRPM1 HTS, Wnt act)
COc1ccc(N2C(S)=C(C#N)C(=O)NC2c2ccc(OC)c(OC)c2)cc1 (stereo not given)	Rtt109 Vps75 109.8 (no result: C2C12 statin, esBAF inh)
CC(C)CC#Cc1cnc2c(c1)C(=O)N([C@H](C)CO)C[C@H](C)[C@@H](CN(C)C(=O)c1ccc3c(c1)OCO3)O2	none (no result: Rtt109 Vps75, MITF TRPM1 HTS, Wnt act)
Cc1ccn2cc(-c3ccc(NC(=O)c4ccco4)cc3)nc2c1	Rtt109 Vps75 inconclusive, Wnt act 46
COC(=O)/C(=C\C(=O)c1ccccc1)Nc1ccc(OC)cc1	none (no result: MITF TRPM1 HTS, C2C12 statin, esBAF inh)
COC(=O)C[C@@H]1CC[C@@H]2[C@H](COc3ccc(NC(=O)Nc4ccc(C)cc4)cc3C(=O)N2C)O1	none (no result: Rtt109 Vps75, MITF TRPM1 HTS, Wnt act)
O=C(O)C1C(c2ccccc2)C(C(=O)Oc2ccccc2)C1c1ccccc1 (stereo not given)	none (no result: Wnt act)
Cc1ccc([N+](=O)[O-])cc1S(=O)(=O)Nc1cccc(-c2ccc(N3CCOCC3)nn2)c1	MITF TRPM1 HTS 88
COc1cccc(C(=O)Nc2ccc3c(c2)OC[C@H](C)NC[C@@H](C)[C@@H](OC)CN(C)C3=O)c1	none (no result: Rtt109 Vps75, MITF TRPM1 HTS, Wnt act)
CCOC(=O)N1CCN(C(=O)c2cc3c(s2)-c2c(C)cccc2OC3)CC1	none
Clc1cccc(Cc2c(-c3ccco3)nc3c4ccccc4ccn23)c1	none (no result: Rtt109 Vps75, MITF TRPM1 HTS, C2C12 statin, esBAF inh)
O=C(COc1ccc(Cl)cc1)Nc1ncc([N+](=O)[O-])s1	Wnt act 38 (no result: C2C12 statin, esBAF inh)
CCc1ccc(NC(=O)c2noc3c2CCCCC3)cc1	none (no result: Wnt act)
Cc1ccccc1CNCc1cccnc1	none (no result: Wnt act)
O=C(c1ccc2c3n(nc2c1)-c1ccccc1CO3)N1CCOCC1	none (no result: Wnt act)
CC(C)(C)c1cc(C(F)(F)F)c(C#N)c(=O)[nH]1	C2C12 statin 120
O=C(CCn1c(=O)oc2ccccc21)Nc1ccc2c(c1)OCCO2	esBAF inh 57
N/C(=N\OC(=O)c1ccc(Br)cc1)c1ccncc1	MITF TRPM1 HTS 97.9, esBAF inh inconclusive
CCc1sc(C(=O)Nc2nc(-c3ccccn3)cs2)cc1C	none (no result: Wnt act, esBAF inh)
O=C(Nc1nnc(-c2ccccc2F)s1)C1CCCO1 (stereo not given)	Wnt act 51.2 (no result: C2C12 statin, esBAF inh)
Cc1cc(C)nc(NC(=NCCc2c[nH]c3ccccc23)NC(=O)Nc2ccccc2)n1	none (no result: Wnt act)
CNc1cc(CSc2ccc(Cl)cc2)nc(C)n1	esBAF inh 52
Cc1nc(NS(=O)(=O)c2ccccc2)sc1NC(=O)Nc1ccccc1	none
COc1ccc(C(=O)/C=C(\C)Nc2ccc3c(c2)OCO3)cc1	Wnt act inconclusive, esBAF inh 61.7 (no result: MITF TRPM1 HTS)
Clc1ccc2nc(-c3ccccc3)c(Cc3ccsc3)n2c1	esBAF inh inconclusive (no result: Rtt109 Vps75, MITF TRPM1 HTS, Wnt act)
Cc1ccc(/C=N/Nc2ccccn2)s1	MITF TRPM1 HTS 103.7, esBAF inh 57.5
